In PubChem BioAssay (Tox21):
Inconclusive results are not listed. Calls of active or inactive are those of the source. Unless noted, calls follow the shape of the dose curve; as a rule, active = well fitted curve in the direction sought with a large enough effect in the repeat runs; inconclusive = weak or mixed curves; inactive = no such curve, though single readings can be large; an effect the other way counts as inactive or inconclusive.

Experiments:
[1] = qHTS assay to identify small molecule agonists of the androgen receptor (AR) signaling pathway in the presence of an antagonist - cell viability counter screen (AID 1259379);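 also: MDA-kb2 human breast cancer cells carrying an MMTV luciferase reporter; series mostly up to about 92 µM; nearly all actives have a fitted effect of over 25% in size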
In short: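 Cells: MDA-kb2 (MMTV-luc, AR and GR elements), 3,000/well, 5 hr settle. Added: nilutamide 3.0uM final, then compounds (15 conc.). Incubation: 16 hr, 37C, no CO2. Read-out: CellTiter-Fluor, 1 hr, fluorescence.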

[2] = qHTS assay to identify small molecule agonists of the estrogen receptor beta (ER-beta) signaling pathway - cell viability counter screen (AID 1259380); also: nearly all actives have a fitted effect of over 30% in size
In short: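 HEK293T ER-beta-UAS-bla; 2% CS-FBS; 6 hr pre-plate, 16 hr cpd at 37C/5% CO2; LiveBLAzer read first, then CellTiter-Glo 30 min RT, luminescence.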

[3] = qHTS assay to identify small molecule antagonists of the estrogen receptor beta (ER-beta) signaling pathway - cell viability counter screen (AID 1259382);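 also: HEK293T cells carrying ER-beta-UAS-bla reporter stimulated with estradiol; series mostly up to about 92 µM; nearly all actives have a fitted effect of over 55% in size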
In short: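 Cells: ER-beta-UAS-bla HEK293T, 2,000/well, 2% CS-FBS, 6 hr settle. Cpd + E2 (1nM final), 16 hr, 37C/5% CO2. Bla FRET substrate 2 hr RT, then CellTiter-Glo 30 min RT, luminescence.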

[4] = target: Estrogen receptor (Homo sapiens) (UniProt P03372); assay: qHTS assay to identify small molecule agonists of the estrogen receptor alpha (ER-alpha) signaling pathway in the presence of an antagonist (AID 1259383; calls by dose curve; also: top concentration of the series differs between compounds; nearly all actives have a fitted effect of over 15% in size)
In short: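 VM7Luc4E2, endog. ER-alpha + 4×ERE-luc; charcoal-stripped FBS, phenol red-free, 5 d; 24hr plating; +10.0nM ICI-182,780 (final); cpds 15 conc, 22hr, 37C/5% CO2; ONE-Glo luminescence.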

[5] = qHTS assay to identify small molecule agonists or antagonists of the thyroid stimulating hormone receptor (TSHR) signaling pathway - wild type cell line counter screen (AID 1259384; calls by dose curve)
In short: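 Wild-type HEK293 cells were plated 18 h at 37 C/5% CO2, pin-dosed with compound plus Ro20-1724 medium, held 30 min at room temperature, then given cAMP-d2 and anti-cAMP-cryptate; fluorescence was read after 1 h. Fifteen concentrations, triplicate.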

[6] = target: Thyrotropin receptor (Homo sapiens) (UniProt P16473); assay: qHTS assay to identify small molecule antagonists of the thyroid stimulating hormone receptor (TSHR) signaling pathway (AID 1259385; calls by dose curve; also: nearly all actives have a fitted effect of over 20% in size)
In short: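 TSHR-HEK293 cells were plated and held 18 h at 37C/5% CO2, then given compound plus Ro20-1724 and stimulated with TSH at 1.5 ng/mL final. After 30 min at room temperature, cAMP was detected with cAMP-d2/anti-cAMP-cryptate (1 h) by fluorescence.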

[7] = qHTS assay to identify small molecule agonists of the estrogen receptor alpha (ER-alpha) signaling pathway in the presence of an antagonist - cell viability counter screen (AID 1259386);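 also: cells exposed to compounds for 22 h at 37 °C before the viability read; nearly all actives have a fitted effect of over 30% in size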; also: potency is read from the fitted curve at half-maximal effect; as to activity change, negative = cytotoxicity: series mostly up to about 92 µM
In short: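 VM7Luc4E2, stripped-serum pre-culture 5 d; 24hr plating; +ICI-182,780 10.0nM final; cpds 15 conc, 22hr, 37C/5% CO2; CellTiter-Fluor added at 21hr, fluorescence 1hr later.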

[8] = target: Progesterone receptor (Homo sapiens) (UniProt P06401); assay: qHTS assay to identify small molecule agonists of the progesterone receptor (PR) signaling pathway (AID 1346784; calls by dose curve; also: nearly all actives have a fitted effect of over 30% in size)
In short: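 Agonist qHTS: compounds pinned onto 3,000 PR-UAS-bla HEK 293T cells per well in charcoal-stripped serum medium, 16hr at 37C, then beta-lactamase activity measured by LiveBLAzer FRET fluorescence after 2 hours at room temperature.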
% is scaled to controls: 0 for no effect and ±100 for the full control effect.

Sequence of Progesterone receptor (Homo sapiens) (P06401 whole entry, looked up): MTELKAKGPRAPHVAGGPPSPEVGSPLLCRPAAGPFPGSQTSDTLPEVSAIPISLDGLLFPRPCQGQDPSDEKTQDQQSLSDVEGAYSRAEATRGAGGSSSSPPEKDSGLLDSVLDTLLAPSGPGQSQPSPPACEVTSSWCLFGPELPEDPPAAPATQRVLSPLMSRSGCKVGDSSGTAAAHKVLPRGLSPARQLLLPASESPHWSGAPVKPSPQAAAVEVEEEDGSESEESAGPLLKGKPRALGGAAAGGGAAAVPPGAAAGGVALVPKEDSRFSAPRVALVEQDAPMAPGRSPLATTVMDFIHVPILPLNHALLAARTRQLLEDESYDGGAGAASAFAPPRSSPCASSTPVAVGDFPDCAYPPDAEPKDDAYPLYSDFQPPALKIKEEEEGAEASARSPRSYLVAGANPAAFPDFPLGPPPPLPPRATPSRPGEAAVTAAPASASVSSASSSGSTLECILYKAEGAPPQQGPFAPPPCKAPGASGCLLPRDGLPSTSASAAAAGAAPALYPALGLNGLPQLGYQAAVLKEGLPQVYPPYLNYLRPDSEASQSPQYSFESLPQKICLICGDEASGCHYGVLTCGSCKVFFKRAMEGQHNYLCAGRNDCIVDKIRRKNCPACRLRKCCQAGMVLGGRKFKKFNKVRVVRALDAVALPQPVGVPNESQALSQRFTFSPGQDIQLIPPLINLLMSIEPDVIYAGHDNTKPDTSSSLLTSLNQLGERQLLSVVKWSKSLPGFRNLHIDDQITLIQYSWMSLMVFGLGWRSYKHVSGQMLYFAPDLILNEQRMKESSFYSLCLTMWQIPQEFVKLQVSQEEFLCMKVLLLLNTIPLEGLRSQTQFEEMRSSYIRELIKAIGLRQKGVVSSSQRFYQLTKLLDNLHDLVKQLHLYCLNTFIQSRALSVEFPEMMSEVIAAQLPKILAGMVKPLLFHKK
Sequence of Estrogen receptor (Homo sapiens) (P03372 whole entry, looked up): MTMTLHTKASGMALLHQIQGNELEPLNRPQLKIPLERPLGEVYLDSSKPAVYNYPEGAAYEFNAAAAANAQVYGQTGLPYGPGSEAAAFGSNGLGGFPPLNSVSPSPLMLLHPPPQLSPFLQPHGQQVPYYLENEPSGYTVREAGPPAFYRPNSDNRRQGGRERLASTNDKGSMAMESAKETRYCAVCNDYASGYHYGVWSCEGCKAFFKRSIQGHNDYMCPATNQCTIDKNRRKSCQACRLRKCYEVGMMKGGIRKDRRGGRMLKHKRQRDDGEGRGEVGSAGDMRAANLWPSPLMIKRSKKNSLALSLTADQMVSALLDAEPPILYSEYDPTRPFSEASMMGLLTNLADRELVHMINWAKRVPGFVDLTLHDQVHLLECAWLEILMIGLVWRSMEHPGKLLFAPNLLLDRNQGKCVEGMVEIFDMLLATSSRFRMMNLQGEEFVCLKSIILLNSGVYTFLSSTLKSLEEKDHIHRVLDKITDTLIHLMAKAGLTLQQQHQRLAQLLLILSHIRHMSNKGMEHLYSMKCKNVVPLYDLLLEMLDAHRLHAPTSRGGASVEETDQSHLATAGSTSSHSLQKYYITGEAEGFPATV
Sequence of Thyrotropin receptor (Homo sapiens) (P16473 whole entry, looked up): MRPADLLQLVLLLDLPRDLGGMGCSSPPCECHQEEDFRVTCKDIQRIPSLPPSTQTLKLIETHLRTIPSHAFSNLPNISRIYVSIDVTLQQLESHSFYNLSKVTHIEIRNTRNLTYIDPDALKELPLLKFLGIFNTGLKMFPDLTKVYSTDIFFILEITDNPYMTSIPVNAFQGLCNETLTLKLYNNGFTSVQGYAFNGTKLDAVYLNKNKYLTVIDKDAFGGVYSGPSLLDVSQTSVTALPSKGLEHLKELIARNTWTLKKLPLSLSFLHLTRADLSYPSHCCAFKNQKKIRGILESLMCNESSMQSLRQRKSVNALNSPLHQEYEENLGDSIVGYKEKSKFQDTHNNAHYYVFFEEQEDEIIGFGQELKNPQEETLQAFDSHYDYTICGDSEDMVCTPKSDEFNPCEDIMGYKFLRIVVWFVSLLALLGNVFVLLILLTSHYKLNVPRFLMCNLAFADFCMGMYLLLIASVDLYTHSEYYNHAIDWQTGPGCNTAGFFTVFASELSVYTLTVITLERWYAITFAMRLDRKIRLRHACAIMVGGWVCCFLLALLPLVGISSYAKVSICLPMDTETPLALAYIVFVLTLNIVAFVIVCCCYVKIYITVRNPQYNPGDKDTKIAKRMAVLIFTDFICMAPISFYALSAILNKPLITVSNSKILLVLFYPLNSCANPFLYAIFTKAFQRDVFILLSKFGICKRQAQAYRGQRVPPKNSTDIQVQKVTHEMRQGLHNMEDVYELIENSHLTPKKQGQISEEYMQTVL

CC(=O)Oc1cccc(C)c1
inactive: Potency [1] | Potency [2] | outcome [3] | outcome [4] | outcome [5] | outcome [6] | Potency [7] | Potency [8]

CNCC(O)c1ccc(O)c(O)c1 (configuration not stated)
inactive: Potency [1] | Potency [2] | outcome [3] | outcome [4] | outcome [6] | Potency [8]
active: Potency [7] 29.8 µM

CCN1C=CN(C)C1C (configuration not stated)
inactive: Potency [1] | Potency [2] | outcome [3] | outcome [4] | outcome [5] | outcome [6] | Potency [7] | Potency [8]

CCC1C(=O)OCC1Cc1cncn1C (configuration not stated)
inactive: Potency [1] | Potency [2] | outcome [3] | outcome [4] | outcome [5] | outcome [6] | Potency [7] | Potency [8]

CC(=O)c1cnccn1
inactive: Potency [1] | Potency [2] | outcome [3] | outcome [4] | outcome [5] | outcome [6] | Potency [7] | Potency [8]

CN(C)CCN(C)CCN(C)C
inactive: Potency [1] | Potency [2] | outcome [3] | outcome [4] | outcome [5] | Potency [7]

CO[Si](C)(OC)c1ccccc1
inactive: Potency [1] | Potency [2] | outcome [3] | outcome [4] | outcome [5] | outcome [6] | Potency [7]

O=C(O)c1cc(C(=O)O)cc(C(=O)O)c1
inactive: Potency [1] | Potency [2] | outcome [3] | outcome [4] | outcome [5] | outcome [6] | Potency [7] | Potency [8]

Cc1ccnc(NS(=O)(=O)c2ccc(N)cc2)n1
inactive: Potency [1] | Potency [2] | outcome [3] | outcome [4] | outcome [5] | outcome [6] | Potency [7] | Potency [8]

CC1=NS(=O)(=O)c2cc(Cl)ccc2N1
inactive: Potency [1] | Potency [2] | outcome [3] | outcome [4] | outcome [5] | outcome [6] | Potency [7] | Potency [8]

Nc1ccn([C@@H]2O[C@H](CO)[C@@H](O)C2O)c(=O)n1 (some centres not stated)
inactive: Potency [1] | Potency [2] | outcome [3] | outcome [4] | Potency [7] | Potency [8]

CC(C)(C)C(=O)c1ccccc1
inactive: Potency [1] | Potency [2] | outcome [3] | outcome [4] | outcome [5] | outcome [6] | Potency [7] | Potency [8]

CCCC[N+](C)(CCCC)CCCC
inactive: Potency [1] | Potency [2] | outcome [3] | outcome [4] | outcome [5] | outcome [6] | Potency [7] | Potency [8]

COc1cc(C(=O)NCc2ccc(OCCN(C)C)cc2)cc(OC)c1OC
inactive: Potency [1] | Potency [2] | outcome [3] | outcome [4] | outcome [5] | outcome [6] | Potency [7] | Potency [8]

CC(C)(C)C(=O)Oc1ccc(S(=O)(=O)Nc2ccccc2C(=O)NCC(=O)O)cc1
inactive: Potency [1] | Potency [2] | outcome [3] | outcome [4] | outcome [5] | outcome [6] | Potency [7] | Potency [8]

C1CCC2(CCCCO2)OC1
inactive: Potency [1] | Potency [2] | outcome [3] | outcome [4] | outcome [5] | outcome [6] | Potency [7] | Potency [8]

O=C(O)CC(C(=O)O)S(=O)(=O)O (configuration not stated)
inactive: Potency [1] | Potency [2] | outcome [3] | outcome [4] | outcome [5] | outcome [6] | Potency [7] | Potency [8]

CC(=O)C1CCCCC1=O (configuration not stated)
inactive: Potency [1] | Potency [2] | outcome [3] | outcome [4] | outcome [5] | outcome [6] | Potency [7] | Potency [8]

CC/C=C\CCOC(C)OCC (configuration not stated)
inactive: Potency [1] | Potency [2] | outcome [3] | outcome [4] | outcome [5] | outcome [6] | Potency [7] | Potency [8]

O=C(O)CNC(=O)c1ccc(CO)o1
inactive: Potency [1] | Potency [2] | outcome [3] | outcome [4] | Potency [7]

CCCC(C)C(=O)OCC (configuration not stated)
inactive: Potency [1] | Potency [2] | outcome [3] | outcome [4] | outcome [5] | outcome [6] | Potency [7] | Potency [8]

Cc1ccc(C(=O)Nc2ccc(S(=O)(=O)O)c3cc(S(=O)(=O)O)cc(S(=O)(=O)O)c23)cc1NC(=O)c1cccc(NC(=O)Nc2cccc(C(=O)Nc3cc(C(=O)Nc4ccc(S(=O)(=O)O)c5cc(S(=O)(=O)O)cc(S(=O)(=O)O)c45)ccc3C)c2)c1
inactive: Potency [1] | Potency [2] | outcome [3] | outcome [4] | outcome [5] | outcome [6] | Potency [7] | Potency [8]

O=S(=O)(O)c1cccc2ccccc12
inactive: Potency [1] | Potency [2] | outcome [3] | outcome [5] | outcome [6] | Potency [7] | Potency [8]

CN1CCN(c2cc3c(nn2)Oc2ccccc2N3C)CC1
inactive: activity change, negative = cytotoxicity [1] 0.723% [at 19 µM] | activity change, negative = cytotoxicity [2] 2.64% [at 19 µM] | activity change, negative = cytotoxicity [3] -0.299% [at 19 µM] | cAMP activity change [5] -3.2% [at 18.9 µM] | activity change, negative = cytotoxicity [7] -4.4% [at 19 µM] | activation [8] 0.134% [at 19 µM]

NCCCC(N)(C(=O)O)C(F)F (configuration not stated)
inactive: Potency [1] | Potency [2] | outcome [3] | outcome [5] | outcome [6] | Potency [7] | Potency [8]

CC(C(=O)O)c1cccc(Oc2ccccc2)c1 (configuration not stated)
inactive: Potency [1] | Potency [2] | outcome [3] | Potency [7] | Potency [8]

NO
inactive: Potency [1] | Potency [2] | outcome [3] | outcome [5] | outcome [6] | Potency [7]

CC12CCC(C(=O)C1=O)C2(C)C (configuration not stated)
inactive: Potency [1] | Potency [2] | outcome [3] | Potency [7]
